KB-V1 cytotox = qHTS assay for MDR1-selective chemotherapeutics: Primary screen using the drug-selected MDR subline cells KB-V1; KB-V1 MDR cells viability, CellTiter-Glo, 72 h; hit rate 3.4% among 400,000; Potency, µM (highest dose often 46.1 µM), most hits filed as cytotoxic; also: potency is read from the fitted curve at half-maximal effect; nearly all actives have a fitted effect of over 60% in size
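KB-V1 MDR subline cells in DMEM (phenol-red free, 10% FBS) exposed to compounds in qHTS concentration series for 72 h at 37 degrees C. Viability read by CellTiter-Glo luminescence; concentration-effect curves fitted after normalization and correction.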
KB-3-1 cytotox = qHTS assay for MDR1-selective chemotherapeutics: Primary screen using the parental adenocarcinoma cell KB-3-1 | KB-3-1 viability, CellTiter-Glo ATP luminescence, 72 h | Potency, µM (titrated, usually from 46.1 µM), actives largely listed as cytotoxic | hit rate 1.4% among 400,000 | AID 1347075, 2019; also: potency is read from the fitted curve at half-maximal effect; nearly all actives have a fitted effect of over 60% in size
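Parental KB-3-1 adenocarcinoma cells in phenol-red-free DMEM with 10% FBS were pin-treated with compounds at several concentrations, incubated 72 h at 37 °C, and viability read by CellTiter-Glo luminescence; concentration-effect curves were fitted after normalization.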
IL-1B inflam inh = qHTS for Inhibitors of Inflammasome Signaling: IL-1-beta AlphaLISA Primary Screen. THP-1 LPS/ATP IL-1B secretion, AlphaLISA, 16 h; hits give low values. activity change, % at 57.5 µM. hit rate 4.7% among 360,000; in the data active = activity change below about -50%; inconclusive = mostly about -30% to -49%
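Secreted IL-1B measured by AlphaLISA bead assay after 16 h compound exposure of THP-1 cells; compounds (final up to 57.5 uM) added 1 h before LPS (250 ng/mL) and ATP (1.25 mM) stimulation; lower signal means less secretion.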
HT1080NT lethal = qHTS for induction of synthetic lethality in tumor cells producing 2HG: qHTS for the HT-1080-NT fibrosarcoma cell line | HT-1080-NT fibrosarcoma viability, CellTiter-Glo ATP luminescence, 48 h | Potency, µM (top dose mostly 46.1 µM), for inactives: at the top dose activity, negative = less viability, most hits filed as cytotoxic | hit rate 1.6% among 360,000 | AID 686970, 2013;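 also: NT is the 2HG producing partner of a matched IDH1 knockdown line; potency is read from the fitted curve at half-maximal effect; 0% = DMSO-treated cells and -100% = media-only wells without cells; nearly all actives have a fitted effect of over 55% in size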
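Toxicity toward the 2HG-producing NT line was scored as %Activity, normalised to DMSO and no-cell wells, from CellTiter-Glo luminescence after 48 hours' treatment.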
HT1080 IDH1KD tx = qHTS for induction of synthetic lethality in tumor cells producing 2HG: qHTS for the HT-1080-IDH1KD cell line | HT-1080 IDH1 knockdown viability, ATP luminescence, 48 h | Potency, µM (highest dose often 46.1 µM), for the others: at the top dose activity, negative = toxicity, usual class: cytotoxic | hit rate 2% among 360,000;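 also: potency is read from the fitted curve at half-maximal effect; 0% = DMSO wells and -100% = cell-free medium wells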
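After a 2 h attachment period, IDH1KD HT-1080 cells took pin-transferred compound for 48 h at 37 °C; ATP-based luminescence after 10 min room-temperature reagent incubation reported viability.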
* marks the source's active call; other numbers are inactive results. An excerpt weighted towards active compounds, which were near 8.8% of everything screened. Unless noted, calls follow the shape of the dose curve; as a rule, active = well fitted curve in the direction sought with a large enough effect; inconclusive = small, poorly fitted or top-dose-only effect, or another doubt; inactive = no such curve, though single readings can be large; an effect the other way counts as inactive or inconclusive. Unless noted, % is scaled to controls: 0 for no effect and ±100 for the full control effect.

For O=C(O)c1cccc(S(=O)(=O)Nc2ccc(N3CCCCC3)cc2)c1 the results were KB-V1 cytotox inactive, KB-3-1 cytotox inactive, IL-1B inflam inh 19, HT1080NT lethal 9% and HT1080 IDH1KD tx 17%.
For COc1ccc(/C=N/NC(=O)CCC(=O)Nc2ccc(F)cc2)c(OC)c1 the results were KB-V1 cytotox inactive, KB-3-1 cytotox inactive, IL-1B inflam inh -16, HT1080NT lethal -1% and HT1080 IDH1KD tx 2%.
`COC(=O)c1ccc(NC(=S)N(Cc2cccnc2)Cc2ccco2)cc1` gave KB-V1 cytotox inactive, KB-3-1 cytotox inactive, IL-1B inflam inh -8, HT1080NT lethal 6% and HT1080 IDH1KD tx 4%.
For COc1ccc(-c2cc(C(=O)NCc3cccc(C(F)(F)F)c3)[nH]n2)c(C)c1 the results were KB-V1 cytotox inactive, KB-3-1 cytotox inactive, IL-1B inflam inh -9, HT1080NT lethal -22% and HT1080 IDH1KD tx -3%.
For COc1ccc(OCCC(=O)OCC(=O)NCc2ccccc2OC)cc1 the results were KB-V1 cytotox inactive, KB-3-1 cytotox inactive, IL-1B inflam inh 2, HT1080NT lethal 7% and HT1080 IDH1KD tx 11%.
Screening Oc1c(I)cc(I)c2cccnc12 returned KB-V1 cytotox inconclusive, KB-3-1 cytotox inactive, IL-1B inflam inh 20, HT1080NT lethal 3.7µM* and HT1080 IDH1KD tx inconclusive.
For Cc1cccc(CC(Cc2nc3ccccc3[nH]2)c2nc3ccccc3[nH]2)c1 (stereo not given) the results were KB-V1 cytotox inconclusive, KB-3-1 cytotox inconclusive, IL-1B inflam inh -75*, HT1080NT lethal 18µM* and HT1080 IDH1KD tx 26µM*.
Screening COc1cc(/C=N/Nc2nn3cnnc3c3ccccc23)ccc1O returned KB-V1 cytotox inconclusive, KB-3-1 cytotox inactive, IL-1B inflam inh -1, HT1080NT lethal inconclusive and HT1080 IDH1KD tx 5.6µM*.
Screening O=C(N/N=C/c1ccccn1)c1ccc(Br)cc1 returned KB-V1 cytotox 18µM*, KB-3-1 cytotox inactive, IL-1B inflam inh -105*, HT1080NT lethal -21% and HT1080 IDH1KD tx inconclusive.
`CCOc1ccc(S(=O)(=O)n2cc(-c3ccc(F)cc3)c(N)n2)cc1` gave KB-V1 cytotox 16µM*, KB-3-1 cytotox inactive, IL-1B inflam inh -15, HT1080NT lethal 1% and HT1080 IDH1KD tx inconclusive.
Cc1ccc(S(=O)(=O)N2CCNC(=O)CC2)cc1 was read as KB-V1 cytotox inactive, KB-3-1 cytotox inactive, IL-1B inflam inh 0, HT1080NT lethal 13% and HT1080 IDH1KD tx 12%.
For COc1cccc(/C=C/C(=O)OCC(=O)Nc2cccc(S(=O)(=O)N3CCOCC3)c2)c1OC the results were KB-V1 cytotox inactive, KB-3-1 cytotox inactive, IL-1B inflam inh -13, HT1080NT lethal 19% and HT1080 IDH1KD tx 10%.
CSc1ccc(-c2nc(CSCC(=O)N3CCOCC3)c(C)o2)cc1 was read as KB-V1 cytotox 5.2µM*, KB-3-1 cytotox inconclusive, IL-1B inflam inh 3, HT1080NT lethal 2% and HT1080 IDH1KD tx -15%.
`COC(=O)c1cccc(-c2ccc(/C=N/N3C(=O)C4C5C=CC(C6CC56)C4C3=O)o2)c1` (stereo not given) gave KB-V1 cytotox inactive, KB-3-1 cytotox inactive, IL-1B inflam inh 0, HT1080NT lethal 10% and HT1080 IDH1KD tx -1%.
For COc1ccc(N2C[C@H](CSC)[C@@H](CC(=O)Nc3ccc(Br)cc3)C2=O)cc1 the results were KB-V1 cytotox 8.2µM*, KB-3-1 cytotox inactive, IL-1B inflam inh -23, HT1080NT lethal -14% and HT1080 IDH1KD tx -25%.
Screening COC(=O)c1cccc(OCCCN2CCC(C(O)(c3ccccc3)c3ccccc3)CC2)c1 returned KB-V1 cytotox inconclusive, KB-3-1 cytotox inactive, IL-1B inflam inh 0, HT1080NT lethal inconclusive and HT1080 IDH1KD tx 16µM*.
For Cc1nc(N2CCC3(CC2)OCCO3)c2nnn(Cc3ccccc3F)c2n1 the results were KB-V1 cytotox inconclusive, KB-3-1 cytotox inactive, IL-1B inflam inh -60*, HT1080NT lethal -2% and HT1080 IDH1KD tx -17%.
For CCn1ncc([C@@H]2C[C@H]3CN(Cc4cccc(Cl)c4)C(=O)[C@]34CCCN24)c1C the results were KB-V1 cytotox inactive, KB-3-1 cytotox inactive, IL-1B inflam inh inconclusive, HT1080NT lethal -8% and HT1080 IDH1KD tx -5%.
For O=C1CCCc2c1cc(-c1ccccc1)n2-c1ccc(O)cc1 the results were KB-V1 cytotox inactive, KB-3-1 cytotox inactive, IL-1B inflam inh -1, HT1080NT lethal -2% and HT1080 IDH1KD tx -18%.
`O=C(Nc1ccc(S(=O)(=O)N2CCOCC2)cc1)c1c(F)cccc1F` gave KB-V1 cytotox inactive, KB-3-1 cytotox inactive, IL-1B inflam inh 8, HT1080NT lethal 0% and HT1080 IDH1KD tx 0%.
`CC(C)(C)c1ccc(NC(=O)COC(=O)c2ccc(NS(=O)(=O)c3ccc(F)c(F)c3)cc2)cc1` gave KB-V1 cytotox inconclusive, KB-3-1 cytotox inactive, IL-1B inflam inh inconclusive, HT1080NT lethal 0% and HT1080 IDH1KD tx -15%.
O=C1/C(=C/c2ccccc2F)SC(=S)N1CCC(=O)N1CCCCC1CCO (stereo not given) was read as KB-V1 cytotox inactive, KB-3-1 cytotox inconclusive, IL-1B inflam inh -99*, HT1080NT lethal -19% and HT1080 IDH1KD tx inconclusive.
C[C@@H]1CN([C@@H](C)CO)C(=O)c2cc(NC(=O)CCC(F)(F)F)ccc2O[C@H]1CN(C)Cc1ccc(Cl)c(Cl)c1 was read as KB-V1 cytotox inactive, KB-3-1 cytotox inactive, IL-1B inflam inh inconclusive, HT1080NT lethal inconclusive and HT1080 IDH1KD tx 23µM*.
`Cc1cc(/C=N/NC(=O)c2cccs2)c(C)n1-c1ccccc1` gave KB-V1 cytotox inconclusive, KB-3-1 cytotox 16µM*, IL-1B inflam inh -5, HT1080NT lethal inconclusive and HT1080 IDH1KD tx inconclusive.
For CCOc1ccc(C2=Nc3ccccc3C(c3ccc(N4CCOCC4)cc3)=NN2)cc1 the results were KB-V1 cytotox 4.1µM*, KB-3-1 cytotox 16µM*, IL-1B inflam inh -12, HT1080NT lethal -14% and HT1080 IDH1KD tx inconclusive.
`Cc1cc(C)nc(Nc2nc(C(N)Cc3ccccc3)cs2)n1` (stereo not given) gave KB-V1 cytotox inactive, KB-3-1 cytotox inconclusive, IL-1B inflam inh 7, HT1080NT lethal 5.8µM* and HT1080 IDH1KD tx 7.3µM*.
`O=C(NCCCN1CCOCC1)c1ccc2c(c1)N(Cc1ccccc1F)C(=O)c1ccccc1S2=O` (stereo not given) gave KB-V1 cytotox inconclusive, KB-3-1 cytotox inactive, IL-1B inflam inh 53, HT1080NT lethal -19% and HT1080 IDH1KD tx -17%.
For COc1cc(/C=C/C(=O)c2cccc([N+](=O)[O-])c2)cc(OC)c1OC the results were KB-V1 cytotox inconclusive, KB-3-1 cytotox inconclusive, IL-1B inflam inh -61*, HT1080NT lethal inconclusive and HT1080 IDH1KD tx inconclusive.

Source: PubChem
